Here are results for 40 compounds from PubChem BioAssay (NCI).

Molecules are shown by their SMILES. Values joined by “and” are separate entries in the source; they are usually repeats but may differ in a detail not shown here. Equal entries are not always repeated. This is part of a sample that, as a whole, favours compounds with a hit. Of some 83,000 tested, about 20% had one in any assay.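 Negative percent growth values reflect cell death: -40 means 40% of the cells present at the start died, and -100 means all died.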 Active and inactive are the calls of the source. How the source made its calls: active means growth percent below 10; inactive means the rest.

This assay relates to MDA-MB-468 breast. Nature of the assay: NCI-60 one-dose screen, 48 h (100 = growth as untreated, 0 = no growth, -100 = all killed). To be noted: 10 µM unless noted.
Take `C#CC(=O)Nc1cccc(Nc2nc3c(c(NCc4ccccc4)n2)CCCC3)c1`: the growth is -54.7% (active).
On to `CCCCCCCC/C=C\CCCCCCCCOc1cccc(CC(=O)NCC[N+]2(C)CCOCC2)c1`, for which the growth is 86% (inactive).
With `CCCCNC(=O)c1ccccc1C`, the growth is 82.3% (inactive).
With `O=C1[C@@H]2Cc3c([nH]c4ccccc34)[C@@H](c3ccc(Cl)cc3)N2C(=O)CN1C1CCN(Cc2c(F)cccc2F)CC1`, the growth is 40.3% (inactive).
In the case of `CC(C)C[C@H](C(=O)N[C@@H](C)C(N)=O)N1CC=CCN(O)S1(=O)=O`, the growth was 109% [5 µM] (inactive).
In the case of `C[C@H]1[C@H]2[C@H]3CC[C@@H]4[C@@]5(C)C/C(=C/c6cccnc6)C(=O)C(C)(C)[C@@H]5CC[C@@]4(C)[C@]3(C)CC[C@]23CO[C@]1(C)[C@@H](C(=O)/C=C\c1cccnc1)C3`, the growth was -5.83% (active).
With `COc1ccc([N+](=O)[O-])cc1OC`, the growth is 108% (inactive) and 101% (inactive).
Regarding `CC(=O)c1cnc(-c2ccccc2)nc1CBr`, the growth was 49.6% (inactive).
In the case of `COc1ccc(/C=C/c2nnc(/C=C/c3ccc(OC)c(OC)c3)o2)cc1OC`, the growth was 19% (inactive).
As to `COc1ccc2c(OCc3nnc4ccc(-c5ccccc5)nn34)ccnc2c1`, the growth was 97.2% [2.5 µM] (inactive).
On to `CCN(CC)C(=S)SSC(=S)N(CC)CC`, for which the growth is 77.7% (inactive) and 111% (inactive).
Consider `CN(C)C1=NCCN1`, for which the growth was 108% (inactive).
On to `C=C1C(=O)O[C@H]2[C@H]1CC/C(COC(=O)CCCCCC(=O)OC/C1=C/CC[C@@]3(C)O[C@H]3[C@H]3OC(=O)C(=C)[C@@H]3CC1)=C\CC[C@@]1(C)O[C@@H]21`, for which the growth is -33.4% (active).
Consider `O=c1[nH]c2c3ccncc3cc(-c3cccc(Cl)c3)c2c2cnccc12`, for which the growth was 42.1% (inactive).
Consider `O=c1c(/C=C/c2c(O)ccc3ccccc23)nnc2sc(-c3cccc([N+](=O)[O-])c3)nn12`, for which the growth was 40.9% (inactive).
In the case of `O=C(Nc1cccc(Cl)c1)Oc1c(Br)c(Br)c(Br)c(Br)c1Br`, the growth is 94.1% (inactive).
As to `COc1ccc(/C=C2\C=C(c3ccccc3)N(CCc3ccccc3)C2=O)cc1OC`, the growth is 44% (inactive).
Consider `CCOC(=O)c1cccnc1Nc1ccc(NC(=O)Nc2ccc(Cl)c(C(F)(F)F)c2)cc1`, for which the growth was 21.3% (inactive).
Regarding `C=C(C)[C@@H]1CCC[C@]2(COS(=O)(=O)c3ccc(C)cc3)CC[C@]3(C)[C@@H](CC[C@@H]4[C@@]5(C)CCCNC(C)(C)[C@@H]5CC[C@]43C)[C@@H]12`, the growth was -78.2% (active).
To `CCOC(=O)c1c(NCC(=O)Nc2cccc(Cl)c2)sc2c1CCCC2` belongs 73% (inactive).
As to `Cc1ccc2[nH]cc(-c3nc(-c4cn(C)c5ncccc45)cs3)c2c1`, the growth was -0.335% (active).
For the compound `O=S(=O)(NCCNc1nccc(-c2c(-c3cccc(F)c3)nc3sccn23)n1)c1ccc(Cl)cc1`, the growth is 64.5% (inactive).
Turning to `COc1ccc(/C(C)=C(\c2ccc(Cl)cc2)c2ccc(OCCN3CCCCC3)cc2)cc1F`, the growth is 15.7% (inactive).
Regarding `O=C(Nc1ccccc1Cl)OCCN1CCOCC1`, the growth is 109% (inactive).
With `O=C(NNc1nc2cc(F)ccc2n2c(CO)ccc12)c1cnccn1`, the growth is -14% (active).
On to `CCCCCCCCCC1=NC(C)(C)CN1C(C)(C)CO`, for which the growth is 70.3% (inactive).
Regarding `C/C=C/[C@@H]1C=C[C@@H]2C[C@H](C)CC[C@H]2[C@]1(C)/C(O)=C1/C(=O)[C@H](CO)N(C)C1=O`, the growth is 65.5% (inactive).
As to `COc1ccc(C(=O)c2cc(OC)c(OC)c(OC)c2)cc1/C=C/C(=O)c1ccc2c(c1)OCO2`, the growth is 9.38% (active).
`CCCCCCCCNc1ncnc2c1ncn2Cc1nnc2c3ccccc3c(Cl)nn12`: the growth was 40.6% (inactive).
As to `CCCCCCCCOC(=O)c1c(C)[nH]c(/C=C2\N=C(c3ccc[nH]3)C=C2OC)c1C`, the growth is -25.7% (active).
For `C/C(=C(/c1ccc(O)cc1)c1ccc(OCCN2CCCC2)cc1)c1ccc(Cl)cc1`, the growth is 13.5% (inactive).
As for `C=CCn1c(CN2CCN(c3cc4c(cc3F)c(=O)c(C(=O)O)cn4C3CC3)CC2)n[nH]c1=S`, the growth was 105% (inactive).
For `COc1ccc(S(=O)(=O)n2cc(C(=O)C(=O)Nc3ccncc3)c3ccccc32)cc1F`, the growth was 17.9% (inactive).
Consider `O=[N+]([O-])c1ccc(-c2ncc(-c3ccc(O)cc3O)[nH]2)cc1`, for which the growth was 107% (inactive).
The figure for `O=C1/C(=C/c2ccc(Cl)c(Cl)c2)CN(C(=O)C(Cl)Cl)C/C1=C\c1ccc(Cl)c(Cl)c1` is -52.5% (active); for `C=C1C(=O)O[C@H]2[C@H]1CC/C(C=Nc1ccc(C(F)(F)F)cc1N)=C\CC[C@@]1(C)O[C@@H]21` it is 1.92% (active).
Consider `NC(N)=N/N=C/c1ccc(-c2ccc(-c3cc(Cl)cc(Cl)c3)s2)cc1`, for which the growth was -47.1% (active).
For the compound `COc1cc(NCCCCN=C(N)NC(N)=NC(C)C)c2ncccc2c1`, the growth was -61.8% (active).
Turning to `CN(C)C(=O)OCc1ccc2c(Cl)cc(Cl)c(O)c2n1`, the growth was 27% (inactive).
In the case of `COc1cc(NS(C)(=O)=O)ccc1Nc1c2ccccc2nc2c(C)cccc12`, the growth is -14.3% (active).
